# PubChem BioAssay
# Inconclusive results are not listed. Calls of active or inactive are those of the source.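 The calls were made as follows, unless noted: active = aptamer binding inhibition above 30%, about 3 SD of noise from non-fluorescent compounds; inactive = inhibition at or below 30%.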
# How the values were obtained:
# [1] = rapamycin-like changes in RPL19A-GFP expression – cell-based, S. cerevisiae, multiplex flow cytometry, primary screen (AID 1862; in the data active = percent of DMSO control GFP below about 86%;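 also: lower values mimic rapamycin by blocking the RPL19A rise seen in DMSO cells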); settings: S. cerevisiae RPL19A-GFP strain, flow cytometry fluorescence, 3 h; at 10 µM; stronger effect = lower value
# [2] = TOR pathway GLN3 branch reporter MEP2-GFP changes – S. cerevisiae, multiplex flow cytometry, primary screen (AID 1867;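 active = GFP response, as percent of the DMSO control, above the screen-wide mean plus 3 SD, about 139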;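 also: median GFP channel fluorescence of barcode-gated MEP2-GFP cells measured by flow cytometry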); settings: S. cerevisiae MEP2-GFP strain, 3 h, at 10 µM, stronger effect = higher value, 100% means same as DMSO wells
# [3] = TOR pathway RTG branch CIT2 reporter changes – S. cerevisiae, GFP fusion, multiplex flow cytometry, primary screen (AID 1870;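 active = percent response above a set limit, the screen-wide mean plus 3 SD, cut at about 130% in these data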;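 also: barcoded CIT2-GFP strain pooled with four other GFP strains with rapamycin as positive control; median GFP fluorescence per well over plate mean of DMSO wells so 100% = DMSO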); settings: S. cerevisiae CIT2-GFP expression, 3 h, at 10 µM, stronger effect = higher value
# [4] = TOR pathway LAP4-GFP level changes – S. cerevisiae, multiplex flow cytometry, primary screen (AID 1873;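 active = GFP signal, as percent of the solvent control, above the screen mean plus 3 SD, about 149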); settings: S. cerevisiae LAP4-GFP expression, 3 h, at 10 µM, stronger effect = higher value
# [5] = yeast AGP1-GFP level changes, GLN3 branch – cell-based, multiplex flow cytometry, S. cerevisiae, primary screen (AID 1887;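 active = GFP signal above the screen-wide mean plus 3 SD, that is over about 124.5% of the solvent control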;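 also: AGP1-GFP fusion strain of S. cerevisiae within a five-strain barcoded multiplex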); settings: 3 h, at 10 µM, stronger effect = higher value
# [6] = reduced mouse 2C T cell binding to pMHC/ICAM-1 vesicles – MLPCN validation set, flow cytometry, LFA-1/ICAM-1 modulator project, pilot screen (AID 2523;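 active = response below a set limit, under 55% cells CD8-positive and vesicle-bound, and CD8 cells' 90th-percentile brightness under 279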;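 as to vesicle binding response: mean PE anti-B7-1 fluorescence of CD8+ cells relative to row control; 100% = QL9-loaded vesicles with DMSO vehicle in the same plate row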); settings: 2C mouse CD8+ T cells, at 7 µM, stronger effect = lower value; double positive events: measured here: CD8+/vesicle+ event percentage
# [7] = biological target: Integrin beta-1 (Homo sapiens) + Integrin alpha-4 (Homo sapiens) (UniProt P13612+P05556); experiment: alpha4beta1 integrin LIBS antibody binding reduction – U937 cells, HUTS-21 mAb, flow cytometry, validation set, VLA-4 allosteric modulator project, pilot screen (AID 2674;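 active = inhibition above 50%, about 3 SD of the validation set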;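 also: antibody binding induced by the VLA-4 ligand LDV present at three times its Kd; 0% = LDV ligand with antibody and no compound and 100% = antibody without LDV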); settings: HUTS-21 LIBS mAb binding, at 6.7 µM, stronger effect = higher value, binding induced by LDV ligand
# [8] = calorie-restriction mimetic ROS inhibitors, yeast – validation compound set, pilot screen (AID 2706;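 active = superoxide response below 65% of plate, a cut near 3 SD across the whole screen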;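 also: yeast exposed to compound for one week at 30 degrees C before staining; 100% = mean of all compound wells on the same plate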); settings: S. cerevisiae aging, superoxide DHE fluorescence; at 10 µM; stronger effect = lower value
# [9] = biological target: Beta-adrenergic receptor kinase 1 (Homo sapiens) (UniProt P25098); experiment: GRK2 binders displacing RNA aptamer, biochemical, validation, human GRK2, bead flow cytometry (AID 488806); settings: bead-bound GRK2, FAM-aptamer displacement, at 10 µM, stronger effect = higher value
# [10] = biological target: Beta-2 adrenergic receptor (Homo sapiens) (UniProt P07550); experiment: agonist-induced loss of surface beta2AR – cell-based, FAP fluorogen, flow cytometry, validation set, pilot screen (AID 504459;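 active = percent response above 42, roughly 3 SD of non-fluorescent test compounds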;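 also: agonist-driven loss of surface beta2AR via internalization measured by FAP dye flow cytometry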); settings: Am2.2-beta2AR cells, at 10 µM, stronger effect = higher value
# [11] = biological target: AP-2 complex subunit beta (Homo sapiens) (UniProt P63010); experiment: beta-arrestin/AP2 interaction blockers – biochemical, validation set, GST-AP2 beads, flow cytometry, pilot screen (AID 504541;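 active = inhibition above 54%, about 3 SD of non-fluorescent compounds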;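 also: AP2 carries R879A mutation and is captured from E. coli lysate; bead-bound FITC arrestin peptide fluorescence measuring arrestin peptide binding to AP2; 0% = DMSO wells and 100% = excess unlabeled arrestin peptide control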); settings: FITC arrestin peptide, at 10 µM, stronger effect = higher value, AP2 beta2 appendage fragment, R879A mutant
# [12] = cytosolic pH regulators acting via V-ATPase – S. cerevisiae, pHLuorin, HTS validation (AID 504600; in the data active = response above about 15%;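 also: plate controls were DMSO for no effect and reference compound for full effect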); settings: V-ATPase proton transport, at 10 µM, stronger effect = higher value
# [13] = test system: anti-desmoglein-3 scFv antibody binding to human DSG3; experiment: blockers of pathogenic pemphigus antibody–desmoglein-3 binding – biochemical, validation compound set, bead-based, flow cytometry, pilot screen (AID 588368;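 active = binding below the plate cutoff, the plate median minus 3 SD, with a reading above zero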;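 also: signal is the median channel fluorescence of bead-bound GFP antibody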); settings: Protein G beads, DSG3-Fc, scFv-GFP binding, at 10 µM, stronger effect = lower value
# [14] = Nile Red efflux blockade in pump-expressing yeast – validation compound set, multiplex, phenotypic, pilot screen (AID 588506;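 active = efflux inhibition above 0.42, the validation set average plus 4 SD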;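 also: Nile Red retained in cells so higher fluorescence means more efflux inhibition; 0 = negative control wells and 1 = enniatin B 25 µM full block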); settings: S. cerevisiae pump-expressing triplex, Nile Red efflux flow cytometry; at 10 µM; stronger effect = higher value; the pumps come from Candida albicans
# [15] = biological target: ATP-binding cassette sub-family B member 6 (Homo sapiens) (UniProt Q9NP58); experiment: blockers of ABCB6-driven porphyrin uptake – K562-ABCB6 cells, flow cytometry, validation set, pilot screen (AID 588550;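 active = inhibition above the screen-wide mean plus 3 SD, about 51%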;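 also: 0% = DMSO wells and 100% = benzethonium chloride 70 µM positive control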); settings: K562-ABCB6 porphyrin accumulation, 1 h, at 10 µM, stronger effect = higher value
# [16] = AML differentiation inducers, ER-HoxA9 marrow cells – cell-based, GFP/MAC1 double positive, flow cytometry, validation set, primary screen (AID 588685;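 active = differentiation response of at least 50%, scaled between solvent and reference control, from cells with both markers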;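 also: compound exposure lasts four days before antibody staining and flow analysis; 0% = DMSO wells and 100% = 5 µM fulvestrant positive control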); settings: stronger effect = higher value, normalized: vehicle 0, fulvestrant 100
# Chain of Beta-2 adrenergic receptor (Homo sapiens) (P07550 whole entry, looked up): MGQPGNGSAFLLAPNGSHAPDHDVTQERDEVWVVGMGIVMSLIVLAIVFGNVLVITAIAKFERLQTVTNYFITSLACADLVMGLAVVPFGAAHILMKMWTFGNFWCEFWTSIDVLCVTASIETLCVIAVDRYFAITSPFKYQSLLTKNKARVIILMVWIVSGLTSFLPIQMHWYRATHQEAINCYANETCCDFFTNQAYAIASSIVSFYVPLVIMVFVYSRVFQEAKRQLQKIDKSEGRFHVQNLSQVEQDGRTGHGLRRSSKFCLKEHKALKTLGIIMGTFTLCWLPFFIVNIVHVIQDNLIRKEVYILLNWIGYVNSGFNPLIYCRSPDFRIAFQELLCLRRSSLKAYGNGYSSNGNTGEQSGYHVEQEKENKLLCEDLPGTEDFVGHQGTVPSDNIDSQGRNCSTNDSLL
# Chain of ATP-binding cassette sub-family B member 6 (Homo sapiens) (Q9NP58 whole entry, looked up): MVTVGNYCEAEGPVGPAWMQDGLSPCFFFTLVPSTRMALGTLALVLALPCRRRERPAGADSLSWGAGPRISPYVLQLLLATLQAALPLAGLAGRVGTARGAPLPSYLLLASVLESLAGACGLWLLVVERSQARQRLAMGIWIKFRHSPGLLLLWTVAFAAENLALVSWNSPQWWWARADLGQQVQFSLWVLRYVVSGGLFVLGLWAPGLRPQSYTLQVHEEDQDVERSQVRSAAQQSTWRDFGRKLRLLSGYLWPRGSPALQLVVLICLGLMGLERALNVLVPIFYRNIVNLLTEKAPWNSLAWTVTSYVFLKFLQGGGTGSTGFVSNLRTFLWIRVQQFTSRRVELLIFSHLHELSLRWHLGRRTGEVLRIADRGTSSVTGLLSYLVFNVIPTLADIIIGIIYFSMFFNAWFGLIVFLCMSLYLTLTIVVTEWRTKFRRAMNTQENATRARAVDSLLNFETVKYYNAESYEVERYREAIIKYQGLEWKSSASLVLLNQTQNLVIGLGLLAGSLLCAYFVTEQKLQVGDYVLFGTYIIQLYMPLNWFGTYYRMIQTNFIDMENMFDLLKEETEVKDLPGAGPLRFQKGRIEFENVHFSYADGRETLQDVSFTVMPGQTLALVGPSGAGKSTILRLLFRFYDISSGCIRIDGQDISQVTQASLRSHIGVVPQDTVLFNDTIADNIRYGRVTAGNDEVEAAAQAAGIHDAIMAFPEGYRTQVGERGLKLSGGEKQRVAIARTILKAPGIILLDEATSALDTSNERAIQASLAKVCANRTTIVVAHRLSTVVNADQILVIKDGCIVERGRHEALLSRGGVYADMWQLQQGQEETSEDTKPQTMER
# Chain of AP-2 complex subunit beta (Homo sapiens) (P63010 whole entry, looked up, the tested form may be a part, one chain of several): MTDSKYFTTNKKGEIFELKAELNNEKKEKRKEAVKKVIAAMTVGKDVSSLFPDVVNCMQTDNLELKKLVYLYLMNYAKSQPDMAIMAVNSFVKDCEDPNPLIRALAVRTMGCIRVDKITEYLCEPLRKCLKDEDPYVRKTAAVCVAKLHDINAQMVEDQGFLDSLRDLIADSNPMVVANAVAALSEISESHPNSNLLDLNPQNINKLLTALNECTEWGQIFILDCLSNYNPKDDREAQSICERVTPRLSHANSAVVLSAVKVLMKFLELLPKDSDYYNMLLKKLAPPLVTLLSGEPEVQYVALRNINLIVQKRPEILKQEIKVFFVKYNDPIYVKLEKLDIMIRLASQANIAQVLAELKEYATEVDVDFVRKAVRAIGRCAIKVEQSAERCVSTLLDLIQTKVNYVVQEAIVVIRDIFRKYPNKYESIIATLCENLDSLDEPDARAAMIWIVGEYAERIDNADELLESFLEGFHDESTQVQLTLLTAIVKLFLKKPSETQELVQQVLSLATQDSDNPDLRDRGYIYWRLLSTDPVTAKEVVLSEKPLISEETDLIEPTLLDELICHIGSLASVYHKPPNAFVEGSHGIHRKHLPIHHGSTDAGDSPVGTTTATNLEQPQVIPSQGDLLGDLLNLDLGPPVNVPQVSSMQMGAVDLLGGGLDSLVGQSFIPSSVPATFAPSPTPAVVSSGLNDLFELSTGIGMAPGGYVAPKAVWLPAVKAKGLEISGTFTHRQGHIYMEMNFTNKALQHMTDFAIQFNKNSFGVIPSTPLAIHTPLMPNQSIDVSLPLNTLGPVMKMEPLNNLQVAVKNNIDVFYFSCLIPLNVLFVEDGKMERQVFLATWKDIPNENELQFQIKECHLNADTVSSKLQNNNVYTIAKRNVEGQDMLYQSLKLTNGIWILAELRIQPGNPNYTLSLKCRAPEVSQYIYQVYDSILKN
# Chain of Beta-adrenergic receptor kinase 1 (Homo sapiens) (P25098 whole entry, looked up): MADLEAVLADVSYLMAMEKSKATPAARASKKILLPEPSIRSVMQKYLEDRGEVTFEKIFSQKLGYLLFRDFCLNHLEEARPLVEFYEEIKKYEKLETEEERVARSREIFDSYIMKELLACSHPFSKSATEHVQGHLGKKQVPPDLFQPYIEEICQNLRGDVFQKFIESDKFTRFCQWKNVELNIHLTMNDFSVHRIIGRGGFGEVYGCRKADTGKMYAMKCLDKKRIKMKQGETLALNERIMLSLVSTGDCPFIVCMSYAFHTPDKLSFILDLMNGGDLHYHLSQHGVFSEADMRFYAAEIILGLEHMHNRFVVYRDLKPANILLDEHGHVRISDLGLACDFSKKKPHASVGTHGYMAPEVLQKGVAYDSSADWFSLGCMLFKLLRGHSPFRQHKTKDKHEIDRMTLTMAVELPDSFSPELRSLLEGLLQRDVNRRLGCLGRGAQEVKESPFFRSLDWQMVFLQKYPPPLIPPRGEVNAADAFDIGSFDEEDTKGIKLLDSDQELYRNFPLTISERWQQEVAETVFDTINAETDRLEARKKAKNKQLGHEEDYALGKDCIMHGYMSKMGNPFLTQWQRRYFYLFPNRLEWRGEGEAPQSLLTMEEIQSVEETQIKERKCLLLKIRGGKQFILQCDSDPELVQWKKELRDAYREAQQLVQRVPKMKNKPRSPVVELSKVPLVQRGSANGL
# Chain of Integrin beta-1 (Homo sapiens) + Integrin alpha-4 (Homo sapiens) (P05556 whole entry, looked up): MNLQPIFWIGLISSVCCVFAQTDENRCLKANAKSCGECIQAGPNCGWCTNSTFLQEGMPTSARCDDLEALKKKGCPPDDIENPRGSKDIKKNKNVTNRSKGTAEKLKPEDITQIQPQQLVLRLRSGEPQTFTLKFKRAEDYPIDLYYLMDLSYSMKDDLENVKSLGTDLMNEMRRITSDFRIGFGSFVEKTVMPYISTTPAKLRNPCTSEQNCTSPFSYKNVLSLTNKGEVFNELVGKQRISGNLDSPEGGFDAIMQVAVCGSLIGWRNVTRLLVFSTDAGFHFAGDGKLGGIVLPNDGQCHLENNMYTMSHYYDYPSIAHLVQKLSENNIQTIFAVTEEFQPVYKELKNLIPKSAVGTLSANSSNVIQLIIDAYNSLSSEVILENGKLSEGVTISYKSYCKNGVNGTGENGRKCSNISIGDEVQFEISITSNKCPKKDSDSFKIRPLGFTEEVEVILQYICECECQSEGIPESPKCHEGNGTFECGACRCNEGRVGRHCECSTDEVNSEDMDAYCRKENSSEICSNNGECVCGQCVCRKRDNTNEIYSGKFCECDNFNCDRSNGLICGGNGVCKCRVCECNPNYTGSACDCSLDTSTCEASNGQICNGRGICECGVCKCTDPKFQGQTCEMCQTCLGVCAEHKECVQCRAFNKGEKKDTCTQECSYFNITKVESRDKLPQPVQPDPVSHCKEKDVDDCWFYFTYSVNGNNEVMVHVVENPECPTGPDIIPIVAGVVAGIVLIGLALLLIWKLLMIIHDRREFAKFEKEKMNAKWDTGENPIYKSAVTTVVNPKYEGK
# Chain of Integrin beta-1 (Homo sapiens) + Integrin alpha-4 (Homo sapiens) (P13612 whole entry, looked up): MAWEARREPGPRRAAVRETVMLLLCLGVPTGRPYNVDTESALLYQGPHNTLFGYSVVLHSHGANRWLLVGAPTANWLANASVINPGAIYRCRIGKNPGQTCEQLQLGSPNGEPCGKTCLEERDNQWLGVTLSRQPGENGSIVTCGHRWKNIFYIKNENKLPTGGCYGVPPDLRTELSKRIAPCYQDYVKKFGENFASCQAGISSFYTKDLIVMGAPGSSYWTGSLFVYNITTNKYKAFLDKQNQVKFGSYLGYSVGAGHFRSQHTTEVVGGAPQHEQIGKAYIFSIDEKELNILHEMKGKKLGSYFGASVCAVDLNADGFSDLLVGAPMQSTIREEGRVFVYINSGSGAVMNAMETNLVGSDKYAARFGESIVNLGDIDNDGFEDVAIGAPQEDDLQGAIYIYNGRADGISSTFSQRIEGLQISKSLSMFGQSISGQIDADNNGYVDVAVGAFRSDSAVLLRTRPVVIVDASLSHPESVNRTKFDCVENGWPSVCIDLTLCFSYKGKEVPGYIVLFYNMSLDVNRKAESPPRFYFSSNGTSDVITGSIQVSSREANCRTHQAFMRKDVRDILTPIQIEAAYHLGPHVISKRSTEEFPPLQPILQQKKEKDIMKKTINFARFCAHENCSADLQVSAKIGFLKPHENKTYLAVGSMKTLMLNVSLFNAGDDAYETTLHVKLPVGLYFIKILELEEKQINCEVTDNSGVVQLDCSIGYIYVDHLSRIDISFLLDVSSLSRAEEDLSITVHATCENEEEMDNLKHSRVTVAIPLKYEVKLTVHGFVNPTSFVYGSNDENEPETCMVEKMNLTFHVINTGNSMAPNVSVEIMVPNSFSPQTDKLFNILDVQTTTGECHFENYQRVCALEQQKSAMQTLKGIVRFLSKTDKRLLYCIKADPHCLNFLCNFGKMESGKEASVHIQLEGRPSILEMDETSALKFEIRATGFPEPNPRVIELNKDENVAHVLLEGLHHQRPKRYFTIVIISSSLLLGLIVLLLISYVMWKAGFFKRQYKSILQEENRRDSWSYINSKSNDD
Compound,percent of DMSO control GFP [1],GFP response vs DMSO [2],percent response of DMSO control [3],GFP response vs DMSO [4],"GFP response, % of DMSO [5]",double positive events [6] [%],vesicle binding response [6],inhibition [7],superoxide response (% of plate) [8],aptamer binding inhibition [9],response [10],inhibition [11],response [12],binding (% of control) [13],efflux inhibition (fraction of control) [14],inhibition [15],differentiation response [16]
Cc1ccccc1NC(=O)NCCc1c[nH]c2ccccc12,101% (inactive),107% (inactive),101% (inactive),89.4% (inactive),98.8% (inactive),60.8,12.4% (inactive),9.71% (inactive),96.6% (inactive),2% (inactive),9.05% (inactive),7.09% (inactive),-3.03% (inactive),101% (inactive),0.07 (inactive),10% (inactive),-1.88% (inactive)
CC(C)N1C(=O)/C(=C\c2nc3ccccc3c(=O)[nH]2)c2ccccc21,103% (inactive),106% (inactive),103% (inactive),128% (inactive),93.8% (inactive),60.8,157% (inactive),-7.25% (inactive),125% (inactive),6% (inactive),32.8% (inactive),-10.5% (inactive),-1.63% (inactive),101% (inactive),-0.1 (inactive),6% (inactive),-21.6% (inactive)
C#CCN1C(=O)C(O)(c2c(C)[nH]c3ccccc23)c2ccccc21 (stereo unspecified),103% (inactive),106% (inactive),96% (inactive),103% (inactive),100% (inactive),65,220% (inactive),-0.31% (inactive),96.9% (inactive),3% (inactive),1% (inactive),2.17% (inactive),-0.83% (inactive),100% (inactive),-0.44 (inactive),3% (inactive),0% (inactive)
c1ccc(-c2ccccn2)nc1,103% (inactive),112% (inactive),107% (inactive),101% (inactive),102% (inactive),54.1,157% (inactive),6.95% (inactive),96.7% (inactive),8% (inactive),-1.6% (inactive),-7.99% (inactive),-2.77% (inactive),101% (inactive),-0.08 (inactive),55% (active),-4.57% (inactive)
CC1(C)CC(=O)c2c(nc3ccccc3c2N)C1,105% (inactive),90.9% (inactive),111% (inactive),104% (inactive),99.2% (inactive),62.1,259% (inactive),-3.57% (inactive),89.8% (inactive),0% (inactive),-12.4% (inactive),-2.7% (inactive),-3.81% (inactive),102% (inactive),-0.29 (inactive),9% (inactive),0.24% (inactive)
COc1ccccc1N1C(=O)C2CC(C)=C(C)CC2C1=O (stereo unspecified),103% (inactive),102% (inactive),99.3% (inactive),85.2% (inactive),104% (inactive),63,164% (inactive),19.7% (inactive),109% (inactive),11% (inactive),4.23% (inactive),-31.7% (inactive),2.17% (inactive),99% (inactive),-0.06 (inactive),4% (inactive),-3.4% (inactive)
CC(C)CN1CCN(Cc2ccc3ncccc3c2)CC1CCO (stereo unspecified),103% (inactive),96.2% (inactive),118% (inactive),84.8% (inactive),103% (inactive),62,290% (inactive),4.73% (inactive),95% (inactive),-1% (inactive),-8.31% (inactive),-6.16% (inactive),1.7% (inactive),103% (inactive),0.24 (inactive),-9% (inactive),6.11% (inactive)
COc1cc(NS(=O)(=O)c2ccc(N)cc2)nc(OC)n1,98.8% (inactive),102% (inactive),105% (inactive),96.5% (inactive),98.2% (inactive),60.1,102% (inactive),-1.74% (inactive),113% (inactive),3% (inactive),1.82% (inactive),18.1% (inactive),0.53% (inactive),96.4% (inactive),0.01 (inactive),-1% (inactive),14.9% (inactive)
COc1ccccc1OCC(O)COC(N)=O (stereo unspecified),93.3% (inactive),131% (inactive),97.9% (inactive),82% (inactive),84.5% (inactive),62.5,133% (inactive),11.3% (inactive),101% (inactive),1% (inactive),1.55% (inactive),-1.32% (inactive),-1.8% (inactive),101% (inactive),0.01 (inactive),9% (inactive),3.28% (inactive)
COc1ccccc1C(O)c1nccn1C (stereo unspecified),92% (inactive),127% (inactive),106% (inactive),79.8% (inactive),93.1% (inactive),76.2,282% (inactive),17.1% (inactive),81.3% (inactive),4% (inactive),-3.43% (inactive),0.35% (inactive),24.9% (active),104% (inactive),-0.35 (inactive),11% (inactive),-7.37% (inactive)
COc1cc2[nH]c3c(=O)n(CCN4CCOCC4)cnc3c2cc1OC,101% (inactive),96.3% (inactive),101% (inactive),101% (inactive),99.4% (inactive),60.3,172% (inactive),-7.25% (inactive),98.5% (inactive),3% (inactive),-0.47% (inactive),13.5% (inactive),-1.31% (inactive),102% (inactive),-0.17 (inactive),5% (inactive),4% (inactive)
COc1ccc(C(=O)Oc2ccc3c(C)cc(=O)oc3c2C(C)=O)cc1,104% (inactive),103% (inactive),108% (inactive),105% (inactive),106% (inactive),61.4,123% (inactive),-5.11% (inactive),103% (inactive),-1% (inactive),2.26% (inactive),5.55% (inactive),-3.4% (inactive),107% (inactive),0.12 (inactive),14% (inactive),-19.2% (inactive)
CCCN(CCC)C(=O)C(CCC(=O)O)NC(=O)c1ccccc1 (stereo unspecified),98.8% (inactive),109% (inactive),95.4% (inactive),92% (inactive),94.5% (inactive),59.4,977% (inactive),7.85% (inactive),94.3% (inactive),7% (inactive),-4.18% (inactive),-5.39% (inactive),-4.29% (inactive),99.8% (inactive),-0.2 (inactive),-8% (inactive),6.11% (inactive)
CC1CC(OC(=O)C(O)c2ccccc2)CC(C)(C)N1C (stereo unspecified),94.4% (inactive),112% (inactive),94.8% (inactive),111% (inactive),97.5% (inactive),57.9,217% (inactive),-8.62% (inactive),99.3% (inactive),0% (inactive),0.13% (inactive),-13.2% (inactive),7.51% (inactive),103% (inactive),-0.03 (inactive),5% (inactive),-18.4% (inactive)
O=C(NCC1CCCO1)c1ccc(OC2CCN(C(=O)C3CC3)CC2)cc1 (stereo unspecified),98.2% (inactive),106% (inactive),97.8% (inactive),96.6% (inactive),99.4% (inactive),63.1,5260% (inactive),-22.2% (inactive),94% (inactive),2% (inactive),-3.28% (inactive),-5.78% (inactive),0.79% (inactive),101% (inactive),-0.01 (inactive),3% (inactive),-6.6% (inactive)
CC(C)c1ccc(NC(=O)CNS(=O)(=O)c2ccc(F)cc2)cc1,99.3% (inactive),107% (inactive),101% (inactive),120% (inactive),102% (inactive),57.6,260% (inactive),-3.16% (inactive),114% (inactive),-1% (inactive),-11.4% (inactive),-6.24% (inactive),-3.77% (inactive),100% (inactive),-0.1 (inactive),1% (inactive),-13.6% (inactive)
COc1ccc([C@H]2[C@H](C(=O)OC(C)(C)C)N3N=Cc4ccccc4C3C23C(=O)c2ccccc2C3=O)cc1OC (stereo partly specified),99.1% (inactive),106% (inactive),97.7% (inactive),97.4% (inactive),89.1% (inactive),49.9,39.2% (active),-45.5% (inactive),103% (inactive),-1% (inactive),35.3% (inactive),61.9% (active),-3.19% (inactive),96.8% (inactive),-0.06 (inactive),-27% (inactive),-13.6% (inactive)
O=Cc1ccccc1Oc1ccccc1,93.3% (inactive),125% (inactive),115% (inactive),86.4% (inactive),90.3% (inactive),57.3,200% (inactive),-14.9% (inactive),107% (inactive),-5% (inactive),-1.17% (inactive),32.8% (inactive),-3.79% (inactive),107% (inactive),0.12 (inactive),-2% (inactive),33.6% (inactive)
